This is an account of results in PubChem BioAssay.

A short description of experiment [1]: small molecules captured by biotinylated probe aFSTL3 – biochemical, small-molecule microarray, fluorescence 635/667, stem cell growth factor project, primary screen (AID 1064).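 Note: measures binding of the biotinylated anti-FSTL3 antibody to printed compounds.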 The following applies: higher = more signal.
Experiment [2] can be described thus: binders from COS7 lysate, DM2A8 probe, primary screen, torsin A project, cell lysate, small-molecule microarray, fluorescence 635/667 (AID 1065). The following applies: higher = more signal, COS7 lysate expressing mutant human TOR1A.
Experiment [3] is described as follows: small molecules captured by biotinylated probe aFGF2 – biochemical, small-molecule microarray, fluorescence 635/667, stem cell growth factor project, primary screen (AID 1067).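 Note: measures binding of biotinylated aFGF2 protein to printed compounds on slides; z-score merges feature fluorescence and signal-to-noise across triplicate slides.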 The following applies: higher = more signal.
A short description of experiment [4]: small molecules captured by biotinylated probe aFGF10 – biochemical, small-molecule microarray, fluorescence 635/667, stem cell growth factor project, primary screen (AID 1071).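 Note: score merges 667 nm spot intensity and signal to noise from triplicate slides.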 The following applies: higher = more signal.
The target of experiment [5] is Neurogenic locus notch homolog protein 2 (Homo sapiens) (UniProt Q04721). Kind of experiment: small molecules binding Notch2 protein – biochemical, small-molecule microarray, 635 nm fluorescence, stem cell growth factors, primary screen (AID 1073). Particulars: higher = more signal.
The target of experiment [6] is Pro-neuregulin-1, membrane-bound isoform (Homo sapiens) (UniProt Q02297). Kind of experiment: small molecules binding neuregulin-1 protein – biochemical, small-molecule microarray, fluorescence 635/667, psychiatric disease protein project, primary screen (AID 1075).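 Note: score combines 667 nm spot fluorescence with signal to noise.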 The following applies: NRG1 binding, 635 nm fluorescence, higher = more signal.
In experiment [7] the test system is Neuregulin-1 EGF-like domain. Kind of experiment: small molecules binding NRG1 EGF domain – biochemical, small-molecule microarray, 635 nm fluorescence, primary screen (AID 1081).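 Note: binding of the protein to compounds printed on small-molecule microarray slides.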 Particulars: higher = more signal.
Experiment [8] can be described thus: FRG1 expression reporter modulators in myotubes – cell-based, C2C12 myotubes, firefly/Renilla luciferase, luminescence, FRG1 inhibition for FSHD, primary screen (AID 1084). Particulars: FRG1 promoter luciferase, higher = more signal, called active from +8 up or from −8 down.
Experiment [9] is described as follows: small molecules captured by biotinylated probe aFST – biochemical, small-molecule microarray, fluorescence 635/667, stem cell growth factor project, primary screen (AID 1086).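 Note: score merges 667 nm fluorescence with signal-to-noise of each printed compound spot.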 Particulars: higher = more signal.
Experiment [10] is described as follows: binders of probe aHhip on microarray, primary screen, stem cell growth factor project, biochemical, small-molecule microarray, fluorescence 635/667 (AID 1087).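 Note: score merges spot fluorescence at 667nm with spot signal to noise ratio.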 Particulars: higher = more signal.
Experiment [11] relates to PRMT1 (protein arginine N-methyltransferase 1). As to the kind of experiment: small molecules binding arginine methyltransferase PRMT1 – biochemical, small-molecule microarray, 635 nm fluorescence, primary screen (AID 1088).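 Note: binding of Prmt1 protein to compounds spotted on small-molecule microarray slides.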 Particulars: higher = more signal.
A short description of experiment [12]: growth effects on S. cerevisiae YJM789 – YJM789 clinical isolate, OD600, 24 h, basal, primary screen (AID 1089).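 Note: growth of clinical yeast isolate S. cerevisiae YJM 789 seeded 1000 cells per well; test concentration not given here.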 The following applies: higher = more signal, called active from +8 up or from −8 down.
Experiment [13] in a line: S. pombe growth modifiers, basal conditions – strain 972, OD600, 24 h, no modulator, primary screen (AID 1090).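 Note: basal condition with compound alone and no growth modifier present; test concentration not given here.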 The following applies: S. pombe 972 growth, higher = more signal, called active from +8 up or from −8 down.
The nature of experiment [14]: budding yeast growth modifiers under rapamycin – strain BY4716, OD600, 96 h, primary screen (AID 1091). Note: test concentration not given here. The following applies: S. cerevisiae BY4716 + rapamycin, higher = more signal, called active from +8 up or from −8 down.
In experiment [15] the target is Torsin-1A-interacting protein 2 (Homo sapiens) (UniProt Q8NFQ8). Kind of experiment: small molecules binding lysate-expressed LULL1 – cell lysate, human LULL1 lysate, 635/667 nm fluorescence, primary screen (AID 1092).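 Note: probe is lysate of COS7 cells overexpressing human LULL1; score merges per-feature 667 nm fluorescence with signal-to-noise.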 The following applies: small-molecule microarray, hLULL1 lysate binding, 635 nm fluorescence; higher = more signal.
Experiment [16] in a line: optical density change of DRC41 E. coli – strain DRC41, OD650, 24 h, E. coli filamentation project, primary screen (AID 1093).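 Note: MC1000 strain lacking acrAB efflux and sulA so SOS filamentation is blocked; test concentration not given here.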 The following applies: E. coli DRC41 growth, higher = more signal, called active from +8 up or from −8 down.
A short description of experiment [17]: probe aLefty2 binding to arrayed compounds – biochemical, biotinylated probe, 635/667 nm fluorescence, primary screen (AID 1094).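 Note: score merges spot fluorescence near 667 nm with spot signal-to-noise ratio.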 Particulars: small-molecule microarray, higher = more signal.
The test system of experiment [18] is Noggin (protein binding on small-molecule microarray). As to the kind of experiment: small molecules binding Noggin protein – biochemical, 635/667 nm fluorescence, primary screen (AID 1095).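 Note: score merges 667 nm feature fluorescence with signal to noise over triplicate slides.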 The following applies: 635 nm fluorescence, higher = more signal.
In experiment [19] the target is Neurogenic locus notch homolog protein 3 (Homo sapiens) (UniProt Q9UM47). As to the kind of experiment: small molecules binding NOTCH3 protein – biochemical, 635/667 nm fluorescence, primary screen (AID 1096). The following applies: small-molecule microarray, 635 nm fluorescence, higher = more signal.
Experiment [20] is described as follows: probe aEGFR binding to arrayed compounds – biochemical, biotinylated probe, 635/667 nm fluorescence, primary screen (AID 1097).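 Note: probe is a biotinylated anti-EGFR antibody binding compounds printed on slides; score combines fluorescence near 667 nm and signal to noise of each spot.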 Particulars: small-molecule microarray, higher = more signal.

Activity calls are given as the source filed them.

Neurogenic locus notch homolog protein 2 (Homo sapiens), sequence (Q04721 whole entry, looked up, canonical isoform): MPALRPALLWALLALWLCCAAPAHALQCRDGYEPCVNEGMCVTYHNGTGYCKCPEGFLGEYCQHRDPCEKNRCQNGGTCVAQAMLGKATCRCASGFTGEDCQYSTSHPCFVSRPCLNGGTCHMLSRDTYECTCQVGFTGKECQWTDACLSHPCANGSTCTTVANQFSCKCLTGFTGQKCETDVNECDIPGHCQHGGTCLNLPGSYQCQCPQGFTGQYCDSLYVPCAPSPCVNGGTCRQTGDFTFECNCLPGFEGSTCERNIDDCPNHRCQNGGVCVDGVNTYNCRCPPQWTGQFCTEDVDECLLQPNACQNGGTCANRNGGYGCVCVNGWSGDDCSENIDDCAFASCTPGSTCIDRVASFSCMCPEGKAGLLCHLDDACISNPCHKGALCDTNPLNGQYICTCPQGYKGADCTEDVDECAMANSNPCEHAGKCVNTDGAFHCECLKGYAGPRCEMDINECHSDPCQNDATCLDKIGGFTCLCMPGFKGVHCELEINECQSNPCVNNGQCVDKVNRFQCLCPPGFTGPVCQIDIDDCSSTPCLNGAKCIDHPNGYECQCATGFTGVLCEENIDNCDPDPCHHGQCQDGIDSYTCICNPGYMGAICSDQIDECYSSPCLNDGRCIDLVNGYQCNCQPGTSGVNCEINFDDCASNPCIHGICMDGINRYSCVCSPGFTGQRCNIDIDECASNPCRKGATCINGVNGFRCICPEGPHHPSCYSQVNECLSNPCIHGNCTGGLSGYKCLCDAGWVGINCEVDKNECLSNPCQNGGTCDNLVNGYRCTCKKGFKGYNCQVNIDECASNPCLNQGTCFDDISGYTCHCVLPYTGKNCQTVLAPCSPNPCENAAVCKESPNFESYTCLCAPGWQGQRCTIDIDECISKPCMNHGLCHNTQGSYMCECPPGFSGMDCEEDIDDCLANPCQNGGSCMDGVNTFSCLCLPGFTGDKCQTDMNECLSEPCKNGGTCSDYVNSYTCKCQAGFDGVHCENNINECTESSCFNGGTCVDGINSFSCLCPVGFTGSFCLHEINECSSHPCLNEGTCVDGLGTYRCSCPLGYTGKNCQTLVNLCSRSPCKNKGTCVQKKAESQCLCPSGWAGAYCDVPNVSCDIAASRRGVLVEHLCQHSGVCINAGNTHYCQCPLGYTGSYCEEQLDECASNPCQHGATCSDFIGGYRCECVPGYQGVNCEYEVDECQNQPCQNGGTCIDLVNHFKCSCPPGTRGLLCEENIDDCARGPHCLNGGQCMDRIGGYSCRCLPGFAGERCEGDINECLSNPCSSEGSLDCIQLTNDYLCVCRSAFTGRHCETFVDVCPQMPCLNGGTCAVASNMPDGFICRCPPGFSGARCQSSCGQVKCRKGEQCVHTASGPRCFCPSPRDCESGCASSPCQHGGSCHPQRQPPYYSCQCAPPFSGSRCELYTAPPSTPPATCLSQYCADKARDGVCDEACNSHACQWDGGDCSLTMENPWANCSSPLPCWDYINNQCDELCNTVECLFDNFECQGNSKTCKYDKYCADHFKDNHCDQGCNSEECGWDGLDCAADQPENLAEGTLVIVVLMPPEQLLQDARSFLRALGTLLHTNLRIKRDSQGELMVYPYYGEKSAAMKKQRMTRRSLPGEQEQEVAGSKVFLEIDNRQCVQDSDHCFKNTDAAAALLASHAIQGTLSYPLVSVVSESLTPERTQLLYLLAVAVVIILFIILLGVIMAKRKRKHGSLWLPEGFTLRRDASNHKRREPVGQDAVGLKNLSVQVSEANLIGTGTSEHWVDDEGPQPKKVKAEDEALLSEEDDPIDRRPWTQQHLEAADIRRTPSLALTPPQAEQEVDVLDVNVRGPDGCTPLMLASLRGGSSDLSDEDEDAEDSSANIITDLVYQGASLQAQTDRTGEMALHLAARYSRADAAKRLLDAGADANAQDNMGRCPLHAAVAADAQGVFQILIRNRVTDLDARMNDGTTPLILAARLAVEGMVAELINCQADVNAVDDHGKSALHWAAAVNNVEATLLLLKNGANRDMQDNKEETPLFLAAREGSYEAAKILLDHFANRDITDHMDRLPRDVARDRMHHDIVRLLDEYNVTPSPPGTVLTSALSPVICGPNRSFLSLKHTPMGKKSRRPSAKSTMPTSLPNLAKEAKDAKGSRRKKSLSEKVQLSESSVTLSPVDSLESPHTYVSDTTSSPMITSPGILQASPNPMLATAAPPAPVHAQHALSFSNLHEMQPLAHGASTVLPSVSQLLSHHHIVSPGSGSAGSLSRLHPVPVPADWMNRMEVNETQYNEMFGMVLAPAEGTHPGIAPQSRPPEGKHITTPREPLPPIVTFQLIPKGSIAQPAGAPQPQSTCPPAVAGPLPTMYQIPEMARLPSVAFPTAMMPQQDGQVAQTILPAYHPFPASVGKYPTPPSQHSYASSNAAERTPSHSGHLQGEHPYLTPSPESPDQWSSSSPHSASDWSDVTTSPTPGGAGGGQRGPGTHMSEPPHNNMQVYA
Neurogenic locus notch homolog protein 3 (Homo sapiens), sequence (Q9UM47 whole entry, looked up): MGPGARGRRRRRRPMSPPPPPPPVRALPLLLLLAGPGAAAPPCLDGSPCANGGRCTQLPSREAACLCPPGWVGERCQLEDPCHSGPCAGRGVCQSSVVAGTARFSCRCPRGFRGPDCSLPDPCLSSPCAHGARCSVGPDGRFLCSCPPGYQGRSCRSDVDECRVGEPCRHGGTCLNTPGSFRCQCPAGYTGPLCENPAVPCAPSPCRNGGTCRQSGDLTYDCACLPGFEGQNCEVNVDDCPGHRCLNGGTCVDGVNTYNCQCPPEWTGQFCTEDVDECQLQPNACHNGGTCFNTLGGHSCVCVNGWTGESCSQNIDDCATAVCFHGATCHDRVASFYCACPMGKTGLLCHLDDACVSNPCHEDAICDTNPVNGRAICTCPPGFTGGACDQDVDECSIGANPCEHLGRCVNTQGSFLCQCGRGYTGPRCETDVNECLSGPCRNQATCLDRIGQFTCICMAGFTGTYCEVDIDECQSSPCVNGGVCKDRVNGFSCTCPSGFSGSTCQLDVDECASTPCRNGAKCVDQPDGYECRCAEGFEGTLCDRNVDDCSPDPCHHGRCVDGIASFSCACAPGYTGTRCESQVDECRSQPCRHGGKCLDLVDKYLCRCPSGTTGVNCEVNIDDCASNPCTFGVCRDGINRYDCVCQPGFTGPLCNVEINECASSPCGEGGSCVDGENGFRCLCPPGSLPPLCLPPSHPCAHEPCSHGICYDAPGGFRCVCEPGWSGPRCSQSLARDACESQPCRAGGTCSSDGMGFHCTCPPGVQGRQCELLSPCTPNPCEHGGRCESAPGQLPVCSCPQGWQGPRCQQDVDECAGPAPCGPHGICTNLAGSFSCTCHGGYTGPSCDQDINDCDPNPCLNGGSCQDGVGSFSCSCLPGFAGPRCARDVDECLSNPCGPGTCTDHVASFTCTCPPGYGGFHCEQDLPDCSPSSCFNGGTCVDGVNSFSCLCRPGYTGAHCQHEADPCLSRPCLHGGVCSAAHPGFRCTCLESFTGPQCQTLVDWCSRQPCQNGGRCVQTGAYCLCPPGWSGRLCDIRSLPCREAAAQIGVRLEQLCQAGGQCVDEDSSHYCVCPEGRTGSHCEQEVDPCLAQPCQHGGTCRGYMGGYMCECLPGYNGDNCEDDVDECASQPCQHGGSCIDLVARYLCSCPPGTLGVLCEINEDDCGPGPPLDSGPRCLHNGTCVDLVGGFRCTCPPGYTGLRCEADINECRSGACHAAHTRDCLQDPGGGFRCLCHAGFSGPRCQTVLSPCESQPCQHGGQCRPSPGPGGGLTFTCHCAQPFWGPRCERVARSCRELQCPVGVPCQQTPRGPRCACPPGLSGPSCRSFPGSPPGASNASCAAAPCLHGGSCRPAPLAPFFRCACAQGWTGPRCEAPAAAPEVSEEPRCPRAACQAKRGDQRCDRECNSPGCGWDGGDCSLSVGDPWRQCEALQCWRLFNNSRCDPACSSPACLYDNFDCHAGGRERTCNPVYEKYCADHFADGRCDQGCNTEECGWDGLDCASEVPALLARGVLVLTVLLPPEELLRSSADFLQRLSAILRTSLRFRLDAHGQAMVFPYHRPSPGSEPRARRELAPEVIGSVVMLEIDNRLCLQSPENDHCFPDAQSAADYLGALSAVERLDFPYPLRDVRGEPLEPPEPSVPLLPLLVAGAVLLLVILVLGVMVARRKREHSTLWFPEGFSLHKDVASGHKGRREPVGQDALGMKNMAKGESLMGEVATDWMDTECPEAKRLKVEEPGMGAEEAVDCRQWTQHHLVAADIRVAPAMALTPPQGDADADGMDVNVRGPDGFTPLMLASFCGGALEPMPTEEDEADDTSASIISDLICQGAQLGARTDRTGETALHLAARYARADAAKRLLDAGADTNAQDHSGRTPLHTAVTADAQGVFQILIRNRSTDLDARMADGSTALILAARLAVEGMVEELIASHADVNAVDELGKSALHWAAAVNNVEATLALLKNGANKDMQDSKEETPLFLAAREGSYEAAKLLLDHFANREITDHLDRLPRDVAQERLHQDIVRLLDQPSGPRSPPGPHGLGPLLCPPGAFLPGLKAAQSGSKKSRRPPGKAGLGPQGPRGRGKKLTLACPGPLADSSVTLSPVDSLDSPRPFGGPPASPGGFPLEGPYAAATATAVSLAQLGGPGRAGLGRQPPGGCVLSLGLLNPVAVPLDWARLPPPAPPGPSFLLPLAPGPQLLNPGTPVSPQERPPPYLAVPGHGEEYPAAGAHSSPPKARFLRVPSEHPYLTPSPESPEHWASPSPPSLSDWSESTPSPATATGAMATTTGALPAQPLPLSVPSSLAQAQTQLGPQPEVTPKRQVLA

On to `COc1cc(Br)cc(C(O)C2C=CC3C(=O)N(C)C(=O)C3N2N2CCCCC2)c1OC` (stereo not given), for which the composite z-score in [1] is 0.0974; in [2], -1.02; in experiment [3], -0.053; in [4] it was -0.207; in experiment [5] it was 0.224; in [6], 0.818. Moreover, the composite z-score in experiment [7] was 1.31; in experiment [9], 0.347; in [10], 0.0677; in experiment [11], -0.962; in [15], 1.49; in experiment [17], 0.118. Further, the composite z-score in experiment [18] was -1.27; in experiment [19], -0.702; in experiment [20] it was 0.0122. For the same compound, the z-score was 0.876 (inactive) in [8]; 0.733 (inactive) in experiment [12]; 1.13 (inactive) in [13]; 1.73 (inactive) in experiment [14]; -1.54 (inactive) in [16].

In the case of `CCOC(=O)C[C@H]1[C@H](OC(=O)c2ccc(C(=O)c3ccccc3)cc2)[C@@H](NC(=O)c2ccc3ccccc3n2)c2cc(OCCCO)ccc2N1C(=O)c1ccccc1`, the composite z-score in experiment [1] is -0.384; in experiment [2], 0.264; in [3] it was 0.0498; in experiment [4] it was 1.03; in experiment [5], 0.454; in experiment [6], 0.45. The composite z-score in [7] is 0.975; in experiment [9] it was 0.493; in experiment [10] it was -0.243; in [11], 1.23; in experiment [15], 1.94; in experiment [17], -0.025. The composite z-score in [18] came to 0.552; in experiment [19] it was 0.99; in experiment [20], 0.0864. Further, the z-score in [8] is 0.823 (inactive); in experiment [12], -0.658 (inactive); in experiment [13] it was 0.103 (inactive); in experiment [14], -0.291 (inactive); in experiment [16] it was -1.16 (inactive).

Turning to `C=CCOC(=O)[C@H]1[C@@H]2C(=O)O[C@@H](c3ccccc3)[C@@H](c3ccccc3)N2[C@@H](c2ccc(OCCOC(=O)[C@H]3C[C@H]4C(=O)N[C@@H](CCCCNC(C)=O)C(=O)N4[C@H]3c3ccc(O)cc3)cc2)[C@]12C(=O)Nc1ccc(I)cc12`, the composite z-score in experiment [1] was -0.37; in experiment [2], 0.517; in experiment [3], 0.0126; in experiment [4], 0.169; in [5], 0.791; in experiment [6], 0.349. Moreover, the composite z-score was 1.14 in [7]; 1.3 in [9]; 0.312 in [10]; 1.57 in experiment [11]; 1.81 in experiment [15]; -0.0566 in experiment [17]. For the same compound, the composite z-score in experiment [18] is 1.5; in experiment [19], 1.07; in [20] it was -0.0088. Moreover, the z-score in experiment [8] is 0.136 (inactive); in experiment [12] it was 1.12 (inactive); in experiment [13] it was -2.33 (inactive); in experiment [14], 1.75 (inactive); in experiment [16], -2.07 (inactive).

In the case of `C=CCN1C(=O)[C@]2(O[C@H](CCn3cc([C@H](O)c4ccccc4)nn3)[C@@H]([Si](C)(C)c3ccc(OC)cc3)[C@@H]2C)c2cc(N3CCC3=O)ccc21`, the composite z-score is -0.0453 in experiment [1]; 0.334 in experiment [2]; 0.0087 in [3]; 0.679 in experiment [4]; -0.255 in experiment [5]; 1.9 in experiment [6]. The composite z-score in [7] is 1.14; in experiment [9], -0.282; in experiment [10], 0.0505; in experiment [11] it was 0.942; in experiment [15], 1.56; in [17], -0.0397. The composite z-score in experiment [18] was 1.82; in [19], 0.803; in experiment [20], -0.154. The z-score in [8] is -1.43 (inactive); in experiment [12], 0.487 (inactive); in [13] it was 0.406 (inactive); in experiment [14], 2.47 (inactive); in experiment [16] it was 1.28 (inactive).

Turning to `COc1cc2c(cc1OC)CN(C(=O)[C@H]1[C@@H]3C(=O)O[C@@H](c4ccccc4)[C@@H](c4ccccc4)N3[C@@H](c3ccc(O)cc3)[C@]13C(=O)Nc1ccc(C#CCCO)cc13)CC2`, the composite z-score was 0.0257 in experiment [1]; 0.322 in experiment [2]; -0.0659 in experiment [3]; 0.519 in experiment [4]; 0.0774 in experiment [5]; 1.63 in [6]. Moreover, the composite z-score in experiment [7] is 1.28; in experiment [9], -0.0227; in experiment [10] it was -0.125; in experiment [11], 1.56; in experiment [15], 2.44; in [17], -0.145. Besides, the composite z-score in [18] is 0.837; in experiment [19], 0.434; in [20], -0.152. Moreover, the z-score is -0.845 (inactive) in experiment [8]; 1 (inactive) in experiment [12]; -0.0822 (inactive) in [13]; 1.91 (inactive) in [14]; 1.32 (inactive) in [16].
